Test results published in article PMC4336329 (PLoS ONE, 2015).
Screen size: about 310,000 compounds; about 14,000 (4.5%) showed an effect of 50% or more. The effect is printed as a negative number. The entries come from a sample that favours strong results as a whole.

molecular target: human ether-à-go-go-related gene (hERG) potassium channel (human, UniProt Q12809); test: primary screen, population patch clamp on CHO cells stably expressing hERG; higher = less effect of the substance
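Note: peak tail current of the secondary pulse compared with the same well before compound.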

Chain of human ether-à-go-go-related gene (hERG) potassium channel (Q12809 whole entry, looked up): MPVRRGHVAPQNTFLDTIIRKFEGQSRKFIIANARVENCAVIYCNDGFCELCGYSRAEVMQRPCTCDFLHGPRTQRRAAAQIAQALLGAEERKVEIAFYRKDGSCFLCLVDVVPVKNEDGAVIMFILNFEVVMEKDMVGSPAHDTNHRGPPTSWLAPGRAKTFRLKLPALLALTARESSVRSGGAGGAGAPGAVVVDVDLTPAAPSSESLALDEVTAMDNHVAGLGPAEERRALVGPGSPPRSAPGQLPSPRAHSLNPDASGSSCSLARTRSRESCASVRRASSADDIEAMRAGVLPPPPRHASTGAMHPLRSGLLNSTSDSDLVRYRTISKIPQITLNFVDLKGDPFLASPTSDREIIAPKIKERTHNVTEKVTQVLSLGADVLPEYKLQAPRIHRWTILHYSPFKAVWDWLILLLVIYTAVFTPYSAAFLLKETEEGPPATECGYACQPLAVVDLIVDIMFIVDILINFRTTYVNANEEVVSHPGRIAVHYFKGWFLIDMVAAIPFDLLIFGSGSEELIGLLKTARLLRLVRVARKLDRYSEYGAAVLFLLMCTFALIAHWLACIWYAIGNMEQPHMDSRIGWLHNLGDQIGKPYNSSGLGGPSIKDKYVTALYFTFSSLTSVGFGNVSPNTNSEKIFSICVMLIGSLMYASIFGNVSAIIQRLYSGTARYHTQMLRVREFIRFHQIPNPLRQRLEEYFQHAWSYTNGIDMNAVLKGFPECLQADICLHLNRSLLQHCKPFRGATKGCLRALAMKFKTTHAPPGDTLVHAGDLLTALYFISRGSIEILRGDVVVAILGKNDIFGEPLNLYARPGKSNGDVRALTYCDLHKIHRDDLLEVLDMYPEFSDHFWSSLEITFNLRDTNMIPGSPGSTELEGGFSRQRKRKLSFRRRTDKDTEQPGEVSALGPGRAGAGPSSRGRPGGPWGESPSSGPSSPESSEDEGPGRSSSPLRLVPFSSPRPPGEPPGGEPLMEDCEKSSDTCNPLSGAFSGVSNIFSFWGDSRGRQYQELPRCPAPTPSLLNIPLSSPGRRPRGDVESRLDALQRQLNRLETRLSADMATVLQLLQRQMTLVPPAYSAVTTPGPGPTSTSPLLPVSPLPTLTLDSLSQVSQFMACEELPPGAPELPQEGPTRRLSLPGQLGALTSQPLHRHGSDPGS

Compound	hERG current change (%, negative = inhibition) at 10uM
CCN(CC)CCC(c1ccc2c(c1)OCO2)c1c(OC)cc(OC)c2c(-c3ccccc3)cc(=O)oc12 (stereo not shown)	-65.4%
CCCC/C(O)=C1\C(=O)CC(C)(C)CC1=NCCCCCC(=O)O	7.59%
O=C1CC(N2CCN(C3CC(=O)N(CCc4ccccc4)C3=O)CC2)C(=O)N1CCc1ccccc1 (stereo not shown)	-6.78%
CCn1c(O)c(C=Nc2ccccc2)sc1=O	13.9%
CCOC(=O)C(NC(=O)Nc1cccc(C)n1)(OCC(F)(F)F)C(F)(F)F (stereo not shown)	5.06%
CCN1CCCC(CO)(Cc2ccccc2)C1 (stereo not shown)	13.3%
CCS(=O)(=O)N1CCCC(C(=O)c2ccc(OC)cc2C)C1 (stereo not shown)	28.9%
O=C1CCC([N+](=O)[O-])C(c2ccc(Br)cc2)N1 (stereo not shown)	7.57%
CN1CCN(c2ccc([N+](=O)[O-])cc2NC(=O)c2cccs2)CC1	-55.2%
OCC1(Cc2ccccc2)CCN(C2CCN(c3ccccc3F)CC2)CC1	-68.8%
C[C@H]1CCC(=O)N([C@H](COc2ccccc2)Cc2ccccc2)CC1	-42.7%
CC1(C)Cc2c(cnn2-c2cccc(F)c2)C(NC(=O)c2ccc(=O)[nH]n2)C1 (stereo not shown)	-70.2%
COCCNC(=O)c1c(N)n(-c2cccc(C)c2)c2nc3ccccc3nc12	-24.7%
Cc1nc(C(=O)Nc2ccc(Cl)cc2)nn1-c1ccc([N+](=O)[O-])cc1	-58.6%
Cc1nc2c(-c3ccc(F)cc3)c(C)nn2c(C)c1CCC(=O)N1CCC(Cc2ccccc2)CC1	-21.2%
COc1ccc2[nH]c(=O)c(CN(Cc3cccnc3)C(=O)Nc3ccccc3)cc2c1	-54.6%
CC1CCCN(c2nc3c(c(=O)n(C)c(=O)n3C)n2Cc2ccccc2)C1 (stereo not shown)	-40.9%
Cl.NC(N)=NC(N)=Nc1cccc(Cl)c1	-2.14%
O=C(NC1CCCCCC1)C1CC(=O)N(Cc2ccccc2)C1 (stereo not shown)	5.17%
O=C(c1cc([N+](=O)[O-])ccc1Cl)N1CCN(c2ccccc2)CC1	-6.43%
CCN(CC(=O)Nc1c(F)cccc1F)C(=O)c1cc([N+](=O)[O-])ccc1N1CCOCC1	-4.57%
Cc1ccc(-c2noc(CN3CCC(C(N)=O)CC3)n2)cc1	21.9%
Cc1cccc(NC(=O)c2ccccc2NC(=O)Cc2ccccc2)c1C	4.93%
OCCC1CN(Cc2ccc(Oc3ncccn3)cc2)CCN1C1CCCC1 (stereo not shown)	8.16%

Compound	hERG current change (%, negative = inhibition) at 10uM
O=C(CSc1nc2ccccc2c(=O)n1-c1ccccc1F)NC1CCS(=O)(=O)C1 (stereo not shown)	-57%
O=C(CCS(=O)(=O)c1ccccc1)Nc1nc2c(s1)CCCC2	0.42%
O=C(CSc1nnc2ccc(-c3ccncc3)nn12)Nc1ccc(F)cc1	-63.2%
Clc1cncc(Cl)c1N/N=C/c1ccccc1	-1.37%
CC(NC(=O)CN(C)S(=O)(=O)c1ccc(F)cc1)C1CC2CCC1C2 (stereo not shown)	-2.34%
N#Cc1ccsc1NC(=O)CN1CCN(c2ccccc2O)CC1	-4.95%
O=C(C1=C[C@@H](C2CCCCC2)C[C@@H](OCc2ccc(CO)cc2)O1)N1CCOCC1	-23.9%
OCCC1CN(Cc2nc3c(s2)CCCC3)CCN1Cc1ccccc1 (stereo not shown)	-22.5%
CCOC(=O)N1CCN(C(=O)C2CCN(S(=O)(=O)c3ccc(Cl)cc3)CC2)CC1	-48.7%
CCC(C)(C)NCC(=O)Nc1ccc(OC(F)(F)F)cc1	-32.7%
Cc1ccc(SCCc2cc[n+](CC(=O)c3ccccc3)cc2)cc1	-70.5%
COc1ccc(/C=C(\NC(=O)c2ccc([N+](=O)[O-])cc2)C(=O)NCCCN2CCOCC2)cc1	-77%
O=C(N/N=C/c1cn(-c2ccccc2)nc1-c1ccc(F)cc1)c1ccc(Br)o1	27.7%
O=C(O)C(=O)O.c1ccc(CNC2=NCCCC2)cc1	1.76%
Cl.NC(N)=Nc1nc(-c2ccccc2)c2cc(Cl)ccc2n1	-67.9%
Cc1cc(Br)cn2ccnc12	-6.51%
CN(CCNC(=O)C1CCN(S(=O)(=O)c2cnc[nH]2)CC1)Cc1ccccc1	12.6%
Cc1cc(C)n(CC(=O)N2CCCC(N3CCN(c4ccccc4C)CC3)C2)n1 (stereo not shown)	-14%
COc1cc(C(=O)N2CCN(C3CCC(C)CC3)CC2)cc(OC)c1OC.O=C(O)C(=O)O (stereo not shown)	8.29%
CCCOc1ccc(C(=O)N(Cc2cccs2)C2CCS(=O)(=O)C2)cc1 (stereo not shown)	-8.87%
Cn1ncc(Cl)c1C(=O)Nc1cc(C(F)(F)F)ccc1F	29.5%
CN(C)C(=O)Oc1c(Cl)cc(Cl)c2ccccc12	-36.2%
O=C(NCc1ccncc1)c1cc(F)c(F)cc1Cl	14.2%
CCOC(=O)C1CCCN(S(=O)(=O)c2ccc3c4c(cccc24)C(=O)N3CC)C1 (stereo not shown)	-63.5%

Compound	hERG current change (%, negative = inhibition) at 10uM
COc1ccc(C(=O)C2CCCN(Cc3cccn3-c3nccs3)C2)cc1OC (stereo not shown)	-82%
CSCCC(=O)NC1CC(C)(C)Cc2c1cnn2-c1ccccc1C (stereo not shown)	-10.4%
CCOc1ccc(C(=O)NCC(C)NC(=O)c2ccc(OCC)cc2)cc1 (stereo not shown)	24.5%
Clc1ccc(-n2ncc3c(NCCN4CCOCC4)ncnc32)cc1	-34.7%
CC1=C(C(=O)NC2CC(C)(C)Cc3c2cnn3-c2cccc(F)c2)OCCO1 (stereo not shown)	-43.5%
CCOC(=O)c1c(C)n(CC(O)CN(C)C)c2cc(Br)c(OC)cc12.Cl (stereo not shown)	-51.5%
Cc1ccc(CNC(=O)c2cccc3c2C(=O)c2ccc(N4CCCCC4)cc2S3(=O)=O)cc1	-6.76%
Cc1cccc(NC(=O)/C(=C\c2cccs2)NC(=O)c2ccccc2)c1	-51.7%
CCCc1cc(=O)[nH]c(Nc2ccc(Cl)cc2)n1	6.28%
Cn1c(SCC(=O)c2ccccc2)nnc1-c1ccc(O)cc1	-11.2%
Cn1ncc(Cl)c1C(=O)NNC(=O)Nc1cccc2ccccc12	7.09%
COc1ccc(C2=NOC(C(=O)Nc3ccc4c(c3)OCCO4)C2)c(OC)c1 (stereo not shown)	3.96%
Cc1ccc(C(=O)N/C(=C/c2ccc(Cl)cc2)C(=O)NCC2CCCO2)cc1 (stereo not shown)	-48.7%
O=C(C1CCN(Cc2cccs2)CC1)N1CCN(Cc2ccc3c(c2)OCO3)CC1.O=C(O)C(=O)O	-14.5%
COc1c(C)cc(Br)cc1C(=O)Nc1ccc(Cc2ccncc2)cc1	-3.5%
O=C(Nc1cccc(-c2ccc(N3CCOCC3)nn2)c1)c1ccccc1	-30.8%
CCOC(=O)N1CCC(N2C(=O)c3ccccc3C2Nc2cccnc2)CC1 (stereo not shown)	1.81%
Cc1cccc(CN(C)CCc2ccccn2)c1	-15.3%
CCCCN1Cc2c(nc3cc(-c4ccccc4)[nH]n3c2=O)C1=O	6.51%
COc1ccc(CNC(=O)CN2CCN(c3ccccc3O)CC2)cc1OC	12.6%
O=C(CSc1nc(O)c(Cc2ccccc2)c(=O)[nH]1)Nc1ccccc1	8.28%
CCCCc1nc2ccccc2[nH]1	14.2%
COc1ccc(N2CCN(c3cc(C)c4ccc(O)cc4n3)CC2)cc1	-24.4%
c1ccc(-c2ccc(-c3ccccn3)s2)nc1	-8.87%

Compound	hERG current change (%, negative = inhibition) at 10uM
COC(=O)c1cc(CSc2ncnc3sccc23)oc1C	16.6%
CCn1c(SC)nnc1-c1ccc(S(=O)(=O)N2CCCCC2)cc1	-12.1%
Cn1nnc2ccccc2c1=O	12.5%
CCn1cc(C(=O)Nc2ccc(F)c(F)c2)cn1	7.43%
COc1ccc(N(CC(=O)N2CCN(c3ccc(F)cc3)CC2)S(=O)(=O)c2c(C)n[nH]c2C)cc1	-69.4%
CN(C(=O)COC(=O)c1cn(C)c2ccccc12)C1CCCCC1	6.55%
Cc1noc(C)c1COc1ccccc1C(=O)NC1CCC(C)CC1 (stereo not shown)	0.497%
CCn1ccnc1CN(C)C(=O)CCc1nnc(CCCc2ccccc2)o1	-7.7%
CCc1cc(C(=O)N2CCc3c([nH]c4ccccc34)C2c2ccc(OC)cc2F)no1 (stereo not shown)	15.7%
CCOC(=O)C1CCN(S(=O)(=O)c2ccc3[nH]c(=O)oc3c2)CC1	-30.9%
O=S(=O)(NCC(c1cccnc1)N1CCN(c2ccccc2)CC1)c1cccs1 (stereo not shown)	-60.4%
CC(=O)c1c(C)[nH]c(C(=O)COC(=O)CCCOc2ccccc2)c1C	18.7%
COCCSc1nnc(NS(=O)(=O)c2ccc(F)cc2)s1	3.84%
O=C(Nc1cccc2cccnc12)c1ccc(Br)cc1Br	21.6%
CSCCC(NC(=O)COc1ccccc1)C(=O)OCC(=O)c1ccccc1 (stereo not shown)	4.14%
CCN1C(=O)C(CC(=O)Nc2ccc(F)cc2)N(Cc2cccs2)C1=S (stereo not shown)	-48.9%
CN(C)CCCNc1nc(-c2ccc(Cl)cc2)nc2ccccc12	-35.5%
COc1ccc(N2CCN(C(CNC(=O)c3ccc4c(c3)OCO4)c3cccnc3)CC2)cc1 (stereo not shown)	-16.2%
Cc1ccccc1N=C/C=C1\N(C)c2ccccc2C1(C)C	-70.7%
Cc1cccc(N=C2C(=O)Nc3c(Cl)cccc32)c1	18.5%
O=C(c1cnn2ccccc12)N(Cc1ccco1)C1CCCC1	4.7%
O=C(COC(=O)C1CCN(C(=O)c2ccc(Cl)cc2)CC1)Nc1ccccc1F	-56.9%
